Growth data for 39 compounds are collected here from PubChem BioAssay (NCI).

Several values for one entry are separate records, joined by “and”; a condition that tells them apart may be missing. Equal values may be shown once. The panel holds about 83,000 compounds, 20% with a hit somewhere; the sample as a whole holds those more often.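 Compound tested at a single concentration for 48 hours in 96-well plates; a percent growth value below 10 was scored as active.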 Activity calls are given as the source filed them.

In one assay the test system is HS 578T breast. Briefly: NCI-60 one-dose screen, 48 h (100 = growth as untreated, 0 = no growth, -100 = all killed). Conditions: 1 µM. The method, then:
Growth inhibition of the HS 578T human tumor cell line is measured as a screen for anti-cancer activity. Cells are grown in 96 well plates and exposed to the test compound for 48 hours. Compounds are tested at a single concentration, which is 10^-5 M for most compounds. The reported endpoint is percent growth (GI% or GIPRCNT), where numbers from 0 - 100% represent growth inhibition, and numbers from -100% - 0 represent cell death. For example, a value of 40 represents 60% growth inhibition. A value of 0 means no net growth occurred over the course of the experiment. A value of -40 indicates 40% of cells at the beginning of the experiment died by the end of the experiment. A value of -100 means all cells are dead at the end of the experiment.
NCI-60 Human Tumor Cell Lines Screen was performed using the standard one-dose NCI protocol, which is described in more detail at https://dtp.cancer.gov/discovery_development/nci-60/default.htm.
Compounds with GIPRCNT values below 10 were considered active. Activity score was based on GIPRCNT using the following formula: […]
Score is 0 for GIPRCNT values of 100 or above, 50 for GIPRCNT values of 0, and 100 for GIPRCNT values of -100.
For the compound `CC/C(=C(\c1ccc(O)cc1)c1ccc(OCCN(C)C(=O)COCCNC(=O)Cc2ccc3c(c2)CN([C@@H]2CCC(=O)NC2=O)C3=O)cc1)c1ccccc1`, the growth was 48.7% (inactive).

Still in this assay, the particulars now being: 10 µM.
For `CC/C(=C(\c1ccc(O)cc1)c1ccc(OCCN(C)C(=O)COCCNC(=O)Cc2ccc3c(c2)CN([C@@H]2CCC(=O)NC2=O)C3=O)cc1)c1ccccc1`, the growth was 7.64% (active).

The assay is the same for the next values; noted with them: 10 µM unless noted.
As to `COC(=O)c1ccc(-c2c(-c3ccccc3)c(F)c3oc(C(=O)OC)c(N)c3c2-c2ccccc2)cc1`, the growth was 91.1% (inactive).

For `COc1ccccc1NC(=O)c1ccc(NC(=O)CCl)s1`, the growth is 18.3% (inactive).

Turning to `CN1C(=O)/C(=C/c2ccco2)S/C1=N/c1nccs1`, the growth is 111% (inactive).

In the case of `O=C1CC(c2ccc(I)cc2)OC2C=Cc3ccccc3C12` (stereo not given), the growth is 104% (inactive).

Consider `COc1ccc(C(=O)/C=C/c2ccc3c(c2)OCCO3)cc1S(N)(=O)=O`, for which the growth was 87% (inactive).

For the compound `c1n[nH]cc1-c1nc2ccc3[nH]ncc3c2c2c1CC1(CC2)COC1`, the growth is 0.359% (active).

On to `Cc1ccc(Nc2nnc(-c3c[nH]c4ccccc34)o2)c(C)c1`, for which the growth was 30.9% (inactive).

Turning to `CC(Nc1ncnc2ccc(-c3ccc4oc(N)nc4c3)cc12)c1ccccc1` (stereo not given), the growth was -31.7% (active).

`Nc1nc(-c2ccccc2)c(N=Nc2ccc(Cl)cc2Cl)s1`: the growth was -28.2% (active).

`Cn1cc(-c2cc(N)n3nc(-c4c[nH]c5ccccc45)cc3n2)c2cc(F)ccc21`: the growth was 79.5% (inactive).

With `COc1ccc(N=Nc2c(N)nn3c(-c4cc5cc(Br)ccc5oc4=O)ccnc23)cc1`, the growth is 35.4% (inactive).

In the case of `O=C(CCl)Nc1ccc(C(=O)/C=C/c2cc3ccccc3nc2Cl)cc1`, the growth is 42.1% (inactive) and 53.7% (inactive).

Take `O=C(Nc1ccc(-c2ccc3c(c2)NC(=O)/C3=C\c2ccc[nH]2)cc1)Nc1ccc(Cl)c(Cl)c1`: the growth was 45.9% (inactive).

In the case of `O=C(N=Nc1c(O)[nH]c2ccc(Cl)cc12)c1ccc2nc(-c3ccc(Cl)cc3)[nH]c2c1`, the growth is 12.2% (inactive).

With `COc1c(B(O)O)cccc1-c1nc2ccc3cn[nH]c3c2c2c1CCCC2`, the growth is -17.9% (active).

In the case of `Nc1cc(-c2c[nH]c3ccc(Br)cc23)nc2cc(-c3c[nH]c4ccccc34)nn12`, the growth is -12.4% (active).

For `COc1cccc(-c2ccc(/C=N/NC(=O)c3[nH]c4ccc(Br)cc4c3-c3ccccc3)s2)c1`, the growth is 17.8% (inactive).

In the case of `C/C(=N/O)c1ccc(NC(=O)CSc2nnc(-c3ccc(-c4nc5ccc(Cl)cc5[nH]4)cc3)o2)cc1`, the growth was -13.3% (active).

With `O=c1[nH]c2ccccc2cc1COc1ccc(Nc2nccc(-c3ccc(Cl)cc3)n2)cc1`, the growth was 85.7% (inactive).

Consider `Cc1ccc(C2CC(c3ccc(S(=O)(=O)NCCNc4nc(N(C)C)nc(N5CCOCC5)n4)cc3)=Nc3c(N)nc(N)nc3N2)cc1` (stereo not given), for which the growth is 47.8% (inactive).

`COc1cc2cc(C(=O)N3C[C@@H](CCl)c4c3cc(OC(=O)N(CCC(=O)N3CCN(C)CC3)C3CCCCC3)c3ccccc43)[nH]c2c(OC)c1OC`: the growth is -34% (active).

`CN1C(=O)/C(=C\C(=O)c2cc3ccccc3oc2=O)c2ccccc21`: the growth was 57.3% (inactive).

`O=C(N/N=C/c1ccc(Br)o1)c1[nH]c2ccc(Br)cc2c1-c1ccccc1`: the growth was -4.62% (active).

Take `CC(C)(C)OC(=O)N1C/C(=C\c2ccc(F)cc2)C(=O)/C(=C/c2ccc(F)cc2)C1`: the growth is -6.73% (active).

Take `O=C(CSc1nnc(-c2ccc(-c3nc4ccccc4[nH]3)cc2)o1)Nc1ccc(Br)cc1`: the growth was 57.2% (inactive).

Turning to `Cc1nn(-c2ccccc2)c2nc(C)n(C(=O)N/N=C/c3ccccc3)c(=O)c12`, the growth was 84.3% (inactive).

Turning to `O=C(N/N=C/c1occc1Br)c1[nH]c2ccc(Br)cc2c1-c1ccccc1`, the growth was -28.4% (active).

On to `O=C1N/C(=N\c2nccs2)S/C1=C\c1ccc([N+](=O)[O-])cc1`, for which the growth is 20.8% (inactive).

With `COc1cc(C2C(C(=O)OCc3ccccc3)=C(C)Nc3nc4ccccc4n32)cc(OC)c1OC` (stereo not given), the growth was 14% (inactive).

Regarding `N#C/C(=C/c1ccc([N+](=O)[O-])cc1)c1nnc(NC(=O)c2ccc(-n3c(=O)[nH]c4ccccc4c3=O)cc2)s1`, the growth was 101% (inactive).

On to `COC(=O)c1cc(C(=O)CBr)n2c1ccc1c3ccccc3ccc12`, for which the growth was 61% (inactive).

Turning to `O=C(c1cc2cc(OCCCN3CCC3)ccc2[nH]1)N1C[C@@H](CCl)c2c1cc(OCc1ccccc1)c1ccccc21`, the growth was -8.06% (active).

With `O=C1Nc2cc(-c3ccc(NS(=O)(=O)c4ccc(C(F)(F)F)cc4)cc3)ccc2/C1=C/c1ccc[nH]1`, the growth is 40.6% (inactive).

As for `CC[C@]12C=CCN3CC[C@]4(C(=C(C(=O)OC)C1)Nc1cc(OC)c([C@@H]5[C@H]6O[C@H]6[C@@]6(CC)CC(C(=O)OC)=C7Nc8cc(OC)ccc8[C@@]78CCN5[C@@H]68)cc14)[C@@H]32`, the growth is 87.2% (inactive).

In the case of `O=C(Cc1c(-c2ccccc2[N+](=O)[O-])n(-c2ncnc3c2c(-c2ccccc2)c(-c2ccccc2)n3Cc2ccccc2)[nH]c1=O)c1ccc(Cl)c(Cl)c1`, the growth was 22% (inactive).

For `CS(=O)(=O)c1ccc(-n2nc(C(=O)NCc3ccccc3)cc2-c2ccc(Cl)cc2)cc1`, the growth is 110% (inactive).

Turning to `CNc1nc2ccccc2n2c(-c3ccc(O)c(O)c3)cnc12`, the growth was 1.79% (active).

For `COc1cc2cc(C(=O)N3C[C@@H](CCl)c4c3cc(OC(=O)N(C)CCSSCCN3CCOCC3)c3ccccc43)[nH]c2c(OC)c1OC`, the growth was -15.2% (active).
